From the supplement of paper PMC10849652
About 7,900 targets were measured; listed, in parts, are those with a hit and a random draw of the rest. About 0.6% of all pairs of compound and target were hits. Unmarked numbers belong to inactive results.

Key:
Experiment in all cases: log2 fold change, soluble protein after heating vs DMSO (PISA); higher = thermal stabilisation; K562 cells, 10 uM, 30 min; active = over 0.2 and 3.5 SD of the protein, either way, in both replicates (recomputed)
erlotinib = compound: C#Cc1cccc(Nc2ncnc3cc(OCCOC)c(OCCOC)cc23)c1 [erlotinib]
In short: (§1)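 K562 cells at 2×10^6 cells/mL were given 10 μM compound for 30 min. Aliquots then went through 3 min of heating across 48°C-58°C, were pooled, and were extracted in PBS with 0.5% NP-40 at 4°C, and the supernatant after 21,000xg for 90 min was quantified by TMTpro 16plex LC-MS/MS with channel sums equalised. Thermal stability relative to control samples, from duplicates, is given as log2 fold change.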

[1] = compound: C/C(=N\NC(=O)C1=CC(=CC=C1)S(=O)(=O)N2CCOCC2)/C3=C(C=CC(=C3)Cl)O
In short: as §1

[2] = compound: C1=CC(=C(C=C1Cl)C2=NC3=NC=CN=C3C(=N2)NC4=CC=NC=C4)F
In short: as §1

[3] = compound: C1=CC(=CC=C1C2=NC3=C(N2)C=C(C=C3)C(=O)N)OC4=CC=C(C=C4)Cl
In short: as §1

[4] = compound: C1=CC2=C(C=CC(=C2)/C=C\3/C(=O)NC(=NCC4=CC=CS4)S3)N=C1
In short: as §1

[5] = compound: C1=CC2=NC=CN=C2C=C1/C=C/3\C(=O)NC(=O)S3
In short: as §1

[6] = compound: C1=CC=C(C=C1)C2=NC(=C(N2)C3=CC=NC=C3)C4=CC(=C(C=C4)Cl)O
In short: as §1

[7] = compound: C1=CC=C2C(=C1)C3=NNC4=CC=CC(=C43)C2=O
In short: as §1

[8] = compound: C1CCN(C1)C(=O)NC2=CC=CC(=C2)NC3=NC=C(C(=N3)NCCC4=CN=CN4)Br
In short: as §1

[9] = compound: C1CN(CCC1(CC2=CC=C(C=C2)Cl)N)C3=NC=NC4=C3C=CN4
In short: as §1

IRAK-1-4 Inhibitor I = compound: C1COCCN1CCN2C3=CC=CC=C3N=C2NC(=O)C4=CC(=CC=C4)[N+](=O)[O-] [IRAK-1-4 Inhibitor I]
In short: as §1

ibrutinib = compound: C=CC(=O)N1CCC[C@@H](n2nc(-c3ccc(Oc4ccccc4)cc3)c3c(N)ncnc32)C1 [ibrutinib]
In short: as §1

[10] = compound: CC(=O)c1cnc2ccc(-c3cc(Cl)c(O)c(Cl)c3)nc2c1N[C@H]1CC[C@H](CN(C)C)CC1
In short: as §1

ralimetinib = compound: CC(C)(C)Cn1c(N)nc2ccc(-c3[nH]c(C(C)(C)C)nc3-c3ccc(F)cc3)nc21 [ralimetinib]
In short: as §1

[11] = compound: CC(C)(O)CC(=O)NCCn1ccc2ncnc(Nc3ccc(Oc4cccc(C(F)(F)F)c4)c(Cl)c3)c21
In short: as §1

[12] = compound: CC(C)C1=C2N=C(C=C(N2N=C1)NCC3=CC=CC=C3)NCCCCCCN
In short: as §1

[13] = compound: CC(C)C[C@@H](C=O)NC(=O)[C@H](CC(C)C)NC(=O)[C@H](CC(C)C)NC(=O)OCc1ccccc1
In short: as §1

pinometostat = compound: CC(C)N(C[C@H]1O[C@@H](n2cnc3c(N)ncnc32)[C@H](O)[C@@H]1O)[C@H]1C[C@@H](CCc2nc3cc(C(C)(C)C)ccc3[nH]2)C1 [pinometostat]
In short: as §1

[14] = compound: CC1=C(C(CC(=O)N1)C2=CC=C(C=C2)C(F)(F)F)C(=O)NC3=C(C=C4C(=C3)C=NN4)F
In short: as §1

[15] = compound: CC1=C(C2=C(C=C1)C(=O)C3=CC=CC=C3N2CCCN)C
In short: as §1

Sequence of UniProt Q5VUM1 (Q5VUM1 whole entry, looked up): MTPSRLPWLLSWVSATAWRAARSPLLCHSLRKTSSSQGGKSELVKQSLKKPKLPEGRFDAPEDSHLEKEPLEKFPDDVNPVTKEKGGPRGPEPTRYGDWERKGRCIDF
Sequence of UniProt Q01196 (Q01196 whole entry, looked up): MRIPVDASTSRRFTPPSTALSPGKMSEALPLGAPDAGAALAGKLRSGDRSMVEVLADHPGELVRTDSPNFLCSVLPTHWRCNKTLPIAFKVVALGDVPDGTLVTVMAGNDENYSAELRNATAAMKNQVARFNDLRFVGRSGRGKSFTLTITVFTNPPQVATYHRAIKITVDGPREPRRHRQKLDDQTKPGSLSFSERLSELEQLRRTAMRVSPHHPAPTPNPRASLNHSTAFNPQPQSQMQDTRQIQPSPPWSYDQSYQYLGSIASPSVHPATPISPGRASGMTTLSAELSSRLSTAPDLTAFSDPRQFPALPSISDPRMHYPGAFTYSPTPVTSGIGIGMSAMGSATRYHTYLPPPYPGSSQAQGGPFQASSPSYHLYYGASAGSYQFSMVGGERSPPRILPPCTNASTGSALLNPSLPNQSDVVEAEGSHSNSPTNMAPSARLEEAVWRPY
Sequence of UniProt Q8TDY2 (Q8TDY2 whole entry, looked up): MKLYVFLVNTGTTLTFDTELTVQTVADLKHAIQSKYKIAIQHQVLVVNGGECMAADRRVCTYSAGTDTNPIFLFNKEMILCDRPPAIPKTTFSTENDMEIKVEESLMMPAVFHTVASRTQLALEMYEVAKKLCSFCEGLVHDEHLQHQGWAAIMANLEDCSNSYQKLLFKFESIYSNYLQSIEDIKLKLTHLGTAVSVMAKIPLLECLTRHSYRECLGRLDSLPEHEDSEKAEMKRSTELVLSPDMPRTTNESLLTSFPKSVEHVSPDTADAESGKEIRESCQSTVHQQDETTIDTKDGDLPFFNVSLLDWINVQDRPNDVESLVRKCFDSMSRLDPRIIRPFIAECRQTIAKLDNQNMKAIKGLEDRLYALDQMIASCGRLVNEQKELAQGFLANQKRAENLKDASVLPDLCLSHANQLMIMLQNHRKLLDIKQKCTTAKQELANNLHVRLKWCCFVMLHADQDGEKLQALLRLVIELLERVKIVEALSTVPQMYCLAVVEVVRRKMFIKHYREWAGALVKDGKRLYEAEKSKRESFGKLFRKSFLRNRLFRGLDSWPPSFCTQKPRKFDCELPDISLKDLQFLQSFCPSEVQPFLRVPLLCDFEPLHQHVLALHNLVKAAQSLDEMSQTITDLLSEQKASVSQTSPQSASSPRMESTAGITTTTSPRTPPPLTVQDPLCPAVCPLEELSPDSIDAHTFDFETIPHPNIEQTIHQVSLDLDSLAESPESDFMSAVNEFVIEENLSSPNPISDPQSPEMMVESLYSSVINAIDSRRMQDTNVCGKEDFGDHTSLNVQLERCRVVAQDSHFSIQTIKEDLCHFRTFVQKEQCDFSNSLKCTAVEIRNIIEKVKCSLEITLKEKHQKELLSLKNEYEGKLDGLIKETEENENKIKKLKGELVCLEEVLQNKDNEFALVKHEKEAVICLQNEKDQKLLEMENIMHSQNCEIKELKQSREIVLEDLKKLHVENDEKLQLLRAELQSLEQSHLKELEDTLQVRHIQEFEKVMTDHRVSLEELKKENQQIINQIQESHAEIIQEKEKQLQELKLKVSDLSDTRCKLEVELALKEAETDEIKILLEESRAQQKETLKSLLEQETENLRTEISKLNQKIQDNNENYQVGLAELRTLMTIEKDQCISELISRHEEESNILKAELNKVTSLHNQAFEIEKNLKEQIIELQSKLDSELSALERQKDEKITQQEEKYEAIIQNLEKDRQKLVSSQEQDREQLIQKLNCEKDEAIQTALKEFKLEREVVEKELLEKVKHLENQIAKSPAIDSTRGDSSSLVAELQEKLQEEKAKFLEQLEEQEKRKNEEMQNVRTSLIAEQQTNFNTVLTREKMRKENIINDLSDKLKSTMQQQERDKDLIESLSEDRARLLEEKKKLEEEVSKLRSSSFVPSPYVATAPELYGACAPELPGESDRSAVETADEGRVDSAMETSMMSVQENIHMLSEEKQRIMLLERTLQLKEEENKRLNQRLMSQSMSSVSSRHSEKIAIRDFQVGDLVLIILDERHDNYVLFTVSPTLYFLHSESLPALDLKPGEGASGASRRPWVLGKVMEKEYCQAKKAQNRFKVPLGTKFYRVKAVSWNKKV
Sequence of UniProt P04049 (P04049 whole entry, looked up): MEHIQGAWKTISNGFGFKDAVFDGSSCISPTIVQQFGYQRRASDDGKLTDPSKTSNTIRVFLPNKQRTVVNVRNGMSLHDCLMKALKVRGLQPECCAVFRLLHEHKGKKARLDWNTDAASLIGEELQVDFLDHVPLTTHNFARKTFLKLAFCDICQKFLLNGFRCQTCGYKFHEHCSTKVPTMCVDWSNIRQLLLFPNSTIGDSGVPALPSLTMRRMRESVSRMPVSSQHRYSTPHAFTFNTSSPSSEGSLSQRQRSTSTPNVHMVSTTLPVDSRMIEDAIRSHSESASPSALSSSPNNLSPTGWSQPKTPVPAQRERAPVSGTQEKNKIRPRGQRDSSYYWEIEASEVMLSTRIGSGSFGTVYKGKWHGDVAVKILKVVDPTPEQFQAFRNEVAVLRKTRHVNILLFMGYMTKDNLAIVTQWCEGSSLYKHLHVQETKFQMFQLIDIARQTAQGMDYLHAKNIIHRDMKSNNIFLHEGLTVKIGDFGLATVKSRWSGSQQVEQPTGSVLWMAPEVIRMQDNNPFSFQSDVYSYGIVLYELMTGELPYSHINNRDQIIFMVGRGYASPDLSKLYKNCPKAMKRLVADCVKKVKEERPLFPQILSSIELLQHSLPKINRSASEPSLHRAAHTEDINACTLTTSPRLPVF
Sequence of UniProt Q96DM3 (Q96DM3 whole entry, looked up): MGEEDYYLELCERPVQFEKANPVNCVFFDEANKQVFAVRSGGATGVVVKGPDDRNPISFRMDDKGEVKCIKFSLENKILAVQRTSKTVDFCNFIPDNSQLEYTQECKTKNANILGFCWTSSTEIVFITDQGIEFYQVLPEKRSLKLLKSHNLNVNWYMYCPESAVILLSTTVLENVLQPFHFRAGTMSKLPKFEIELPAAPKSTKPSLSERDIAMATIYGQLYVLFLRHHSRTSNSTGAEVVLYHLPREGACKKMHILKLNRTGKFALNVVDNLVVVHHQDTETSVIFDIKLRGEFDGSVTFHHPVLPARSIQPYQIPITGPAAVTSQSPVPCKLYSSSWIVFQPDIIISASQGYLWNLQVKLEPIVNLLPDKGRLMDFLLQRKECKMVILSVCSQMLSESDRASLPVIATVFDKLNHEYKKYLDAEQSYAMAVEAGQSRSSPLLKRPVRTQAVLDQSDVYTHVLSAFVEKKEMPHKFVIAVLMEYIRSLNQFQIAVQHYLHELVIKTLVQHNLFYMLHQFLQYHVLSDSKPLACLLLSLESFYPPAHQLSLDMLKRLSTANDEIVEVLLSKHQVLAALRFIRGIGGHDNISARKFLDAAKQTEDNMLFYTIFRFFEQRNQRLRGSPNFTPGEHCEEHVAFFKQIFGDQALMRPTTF
Sequence of UniProt Q6NUM9 (Q6NUM9 whole entry, looked up): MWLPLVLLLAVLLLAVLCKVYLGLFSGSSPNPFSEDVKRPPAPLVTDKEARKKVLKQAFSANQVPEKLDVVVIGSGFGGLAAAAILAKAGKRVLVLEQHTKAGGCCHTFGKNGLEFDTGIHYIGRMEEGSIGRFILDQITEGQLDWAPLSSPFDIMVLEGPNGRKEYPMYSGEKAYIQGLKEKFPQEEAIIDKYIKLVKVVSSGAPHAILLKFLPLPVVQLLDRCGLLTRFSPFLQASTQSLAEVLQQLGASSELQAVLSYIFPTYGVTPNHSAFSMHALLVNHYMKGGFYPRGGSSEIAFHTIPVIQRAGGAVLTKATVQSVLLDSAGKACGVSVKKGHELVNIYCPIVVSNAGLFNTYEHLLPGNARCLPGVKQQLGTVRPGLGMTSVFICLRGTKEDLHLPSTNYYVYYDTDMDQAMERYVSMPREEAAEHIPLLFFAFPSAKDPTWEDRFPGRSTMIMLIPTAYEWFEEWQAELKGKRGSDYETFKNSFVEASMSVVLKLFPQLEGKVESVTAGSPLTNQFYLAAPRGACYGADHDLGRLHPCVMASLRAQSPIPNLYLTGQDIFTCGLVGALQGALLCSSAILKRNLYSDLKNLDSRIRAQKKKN
Sequence of UniProt P27694 (P27694 whole entry, looked up): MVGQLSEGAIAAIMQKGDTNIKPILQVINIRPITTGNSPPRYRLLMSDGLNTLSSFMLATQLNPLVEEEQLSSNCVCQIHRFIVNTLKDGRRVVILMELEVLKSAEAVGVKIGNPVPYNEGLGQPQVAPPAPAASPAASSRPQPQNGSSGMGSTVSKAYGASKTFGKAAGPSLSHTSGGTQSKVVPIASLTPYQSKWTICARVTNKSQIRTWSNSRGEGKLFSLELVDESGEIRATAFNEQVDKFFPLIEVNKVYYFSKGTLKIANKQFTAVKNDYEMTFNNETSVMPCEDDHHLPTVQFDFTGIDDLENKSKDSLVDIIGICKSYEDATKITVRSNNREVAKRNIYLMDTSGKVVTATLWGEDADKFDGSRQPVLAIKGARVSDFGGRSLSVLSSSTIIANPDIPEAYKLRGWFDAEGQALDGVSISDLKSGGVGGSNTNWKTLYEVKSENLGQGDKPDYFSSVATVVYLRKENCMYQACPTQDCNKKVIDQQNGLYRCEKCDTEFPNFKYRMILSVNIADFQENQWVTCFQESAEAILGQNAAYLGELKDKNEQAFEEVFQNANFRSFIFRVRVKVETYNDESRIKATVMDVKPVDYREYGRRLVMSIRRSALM
Sequence of UniProt Q9BQY4 (Q9BQY4 whole entry, looked up): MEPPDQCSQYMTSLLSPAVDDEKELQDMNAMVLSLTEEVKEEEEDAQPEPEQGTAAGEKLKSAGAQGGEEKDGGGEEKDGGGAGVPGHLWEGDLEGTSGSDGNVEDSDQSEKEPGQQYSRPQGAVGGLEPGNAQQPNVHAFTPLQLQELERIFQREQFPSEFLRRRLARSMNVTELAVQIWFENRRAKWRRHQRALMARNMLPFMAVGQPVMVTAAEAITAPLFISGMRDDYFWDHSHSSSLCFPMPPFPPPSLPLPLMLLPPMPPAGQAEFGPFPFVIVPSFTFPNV

Target	log2 fold change (erlotinib)	log2 fold change [1]	log2 fold change [2]	log2 fold change [3]	log2 fold change [4]	log2 fold change [5]	log2 fold change [6]	log2 fold change [7]	log2 fold change [8]	log2 fold change [9]	log2 fold change (IRAK-1-4 Inhibitor I)	log2 fold change (ibrutinib)	log2 fold change [10]	log2 fold change (ralimetinib)	log2 fold change [11]	log2 fold change [12]	log2 fold change [13]	log2 fold change (pinometostat)	log2 fold change [14]	log2 fold change [15]
SCG3 (UniProt Q8WXD2)	-0.076	0.141	0.023	0.088	0.09	-0.015	0.103	-0.094	-0.05	0.036	-0.003	0.035	-0.107	0.061	0.039	0.203	0.038	-0.139	0.05	-0.359
RHOXF2 (UniProt Q9BQY4)	-0.067	-0.137	-0.002	0.003	-0.06	0.054	0.06	-0.026	0.036	0.011	0.012	0.003	0.002	0.051	-0.031	-0.03	0.027	-0.037	0.027	-0.007
SDHAF4 (UniProt Q5VUM1)	0	0.104	0.026	0.031	0.118	0.033	–	-0.117	0.054	0.094	-0.071	0.01	-0.055	–	0.081	0.149	–	-0.082	-0.101	0.021
SEPTIN5 (UniProt G3XAH0)	0.009	-0.251	0.146	0.076	-0.022	-0.035	0.014	-0.24	0.009	0.049	–	0.018	0.123	-0.056	-0.133	0.092	-0.009	–	-0.003	0.027
SHROOM2 (UniProt Q13796)	0.266	-1.03 (active)	0.095	-0.361	0.069	-0.021	–	0.013	-0.027	0.303	0.236	0.065	0.137	–	0.009	0.155	–	-0.182	-0.015	0.072
RPA1 (UniProt P27694)	0.003	0.07	0.147	0.008	-0.005	0.003	0.027	0.075	-0.013	-0.021	-0.026	-0.022	-0.03	-0.008	-0.053	-0.019	-0.027	-0.021	-0.007	0.202
RETSAT (UniProt Q6NUM9)	0.044	-0.149	0.132	0.502 (active)	0.052	0.002	0.056	0.144	-0.126	0.194	-0.09	0.042	0.01	0.012	0.178	-0.048	-0.007	-0.012	-0.037	0.059
RB1CC1 (UniProt Q8TDY2)	0.119	-0.066	0.102	0.046	0.211	-0.07	0.015	0.03	-0.024	0.022	0.092	0.094	0.045	0.089	-0.11	0.045	0.03	-0.023	-0.015	0.041
RAF1 isoform 2 (UniProt P04049)	-0.048	0.08	-0.129	0.04	0.197	0.02	0.513 (active)	0.01	-0.121	0.022	-0.038	-0.058	-0.263	-0.054	-0.072	-0.12	0.066	0.29	–	0.09
RAB3IL1 (UniProt E9PK89)	-0.238	-0.055	0.116	-0.001	0.058	0.104	-0.028	0.197	-0.162	0.004	-0.012	-0.021	-0.006	-0.018	-0.127	-0.032	0.006	0.017	0.08	-0.005
RPS3 (UniProt P23396)	-0.136	-0.072	-0.224	0.061	-0.026	-0.027	-0.073	-0.03	0.093	-0.156	-0.091	0.02	0.051	0.034	0.005	-0.096	0.016	0.128	0.031	-0.497 (active)
RUNX1 isoform 8 (UniProt Q01196)	0.122	0.081	-0.03	0.048	-0.001	0.032	0.131	-0.033	–	–	-0.102	0.058	-0.207	-0.043	-0.138	-0.184	0.082	0.069	0.076	–
SART3, A0A499FI31	-0.034	0.058	0.102	0.032	0.032	0.084	-0.004	-0.045	-0.078	-0.014	-0.021	-0.017	0.062	0.002	-0.033	-0.379 (active)	-0.051	-0.025	0.021	-0.377 (active)
RPS13 (UniProt P62277)	-0.156	-0.17	-0.544	0.088	-0.11	-0.053	-0.088	-0.015	0.101	-0.184	-0.096	0.035	0.103	0.13	0.071	-0.031	0.137	0.345	0.035	-0.759 (active)
RMC1 (UniProt Q96DM3)	0.028	0.124	0.048	0.04	0.027	-0.038	0.011	-0.055	0.048	-0.038	0.038	0.03	-0.026	-0.025	-0.002	-0.209	0.011	-0.015	0.028	0.039
SCAF8 isoform 2 (UniProt Q9UPN6)	0.203	0.051	0.048	0.034	0.124	-0.028	0.298	0.069	-0.031	-0.036	0.035	-0.057	-0.145	-0.054	-0.169	-0.417 (active)	0.23	0.065	-0.05	0.138
